Source: PubChem BioAssay
Compounds with a hit are over-represented: about 14% of the library has one in this group of screens.
CRE-bla Fsk: Cell signaling CRE-BLA (Fsk stim). CHO CRE-bla reporter (cAMP response element driving beta-lactamase), forskolin EC10, beta-lactamase ratio. Potency, µM (highest dose often 38.2 µM), usual class: activators. actives 2.5% (n = 71,000). AID 662, 2007; active means well fitted activation curve with a large enough effect in the signal ratio, with a control signal flat, not every such curve was filed as active; inconclusive means small, poorly fitted or top-dose-only effect, or effect the other way, or a change in a side signal; the % refers to the signal ratio
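Modulation of forskolin-driven signalling is measured in CHO cells carrying a CRE-controlled beta-lactamase reporter. Cells are stimulated with EC10 NKH 477 in the presence of titrated compound for 3 h at 37 °C, then loaded with CCF4 for 2 h at room temperature.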
HADH2 inhib: qHTS Assay for Inhibitors of HADH2 (Hydroxyacyl-Coenzyme A Dehydrogenase, Type II) | actives 3.4% (n = 73,000) | 3-hydroxyacyl-CoA dehydrogenase type-2 (Homo sapiens), Q99714 | Potency, µM (series often up to 57.1 µM), usual class: inhibitors | recombinant HADH2, NADH fluorescence, beta-hydroxybutyryl-CoA; further: nearly all actives have a fitted effect of over 60% in size
Target sequence (Q99714 whole entry, looked up, one chain of several): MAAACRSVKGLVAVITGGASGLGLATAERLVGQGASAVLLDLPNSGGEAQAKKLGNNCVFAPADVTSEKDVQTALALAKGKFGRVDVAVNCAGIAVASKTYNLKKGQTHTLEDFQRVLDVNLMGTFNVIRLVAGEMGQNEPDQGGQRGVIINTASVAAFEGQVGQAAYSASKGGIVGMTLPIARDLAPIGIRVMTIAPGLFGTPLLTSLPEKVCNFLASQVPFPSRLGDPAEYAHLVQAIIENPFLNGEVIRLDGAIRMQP
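Buffer 100 mM Tris-HCl pH 9.0/0.01% Tween-20; HADH2 20 nM; NAD+ 1 mM; beta-hydroxybutyryl-CoA 90 uM (all final). 15 min cpd preincubation, RT.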
A350 autofl: qHTS Assay for Spectroscopic Profiling in A350 Spectral Region | Compound autofluorescence, 340/450 nm, Alexa 350 dye-equivalents; stronger effect = higher value | actives 11% (n = 59,000) | max dye-equivalent concentration, M; in the data active means max dye-equivalent concentration above about 10 nM; inconclusive means mostly about 1.1 nM to 9.6 nM
AID923: qHTS Assay for Allosteric/Competitive Inhibitors of Caspase-1: Spectroscopic Profiling in AFC Spectral Region. compound fluorescence, AFC spectral region (405/520 nm). AID 923, 2007. actives 1.1% (n = 75,000). Potency, µM (doses to about 57.5 µM), usual class: activators
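Compound autofluorescence profiled at 405 nm ex/520 nm em during kinetic caspase 1 run (50 nM enzyme, 5 uM Ac-WEHD-AFC, HEPES pH 7.5, 10 mM DTT). Titration up to 57 uM; baseline from regression intercept, normalized to AFC standard curve.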
4-MU autofl: qHTS Assay for Spectroscopic Profiling in 4-MU Spectral Region. compound autofluorescence, 340/450 nm, 4-MU equivalents; stronger effect = higher value. AID 589, 2007. max dye-equivalent concentration, M. actives 11% (n = 59,000); in the data active means max dye-equivalent concentration above about 10 nM; inconclusive means mostly about 1.1 nM to 9.6 nM
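Compounds in 100 mM Tris, pH 8.0, incubated 15 min at room temperature, then fluorescence read at 340 nm excitation/450 nm emission. Signal converted to 4-MU dye-equivalent concentration using an on-plate six-point 4-MU standard curve.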
HSD17B inhib: qHTS Assay for Inhibitors of HSD17B4, hydroxysteroid (17-beta) dehydrogenase 4 | Potency, µM (top dose mostly 57.1 µM), most hits filed as inhibitors | actives 7.6% (n = 75,000) | 3-hydroxyacyl-CoA dehydrogenase type-2 (Homo sapiens), Q99714 | recombinant HSD17B10, NADH fluorescence kinetic;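 further: the protocol describes HADH2 (HSD17B10) and not the HSD17B4 of the title; nearly all actives have a fitted effect of over 70% in size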
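Enzyme plus compound, 15 min room temperature; substrate mix added (NAD+ 1 mM, beta-hydroxybutyryl-CoA 90 uM final); plates read kinetically for NADH fluorescence. HADH2 was His-tagged, E. coli-derived, 20 nM.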
Numbers stand for hits; i = inactive; ? = inconclusive; nt = no result given; [ ] = dose if it differs, or a comment. Unless noted, the call rests on the fitted dose curve; in most records, active means well fitted curve in the direction sought with a large enough effect; inconclusive means small, poorly fitted or top-dose-only effect, or another doubt; inactive means no such curve, though single readings can be large; an effect the other way counts as inactive or inconclusive.

SMILES	CRE-bla Fsk	HADH2 inhib	A350 autofl	AID923	4-MU autofl	HSD17B inhib
CCC(c1nnnn1Cc1ccc(F)cc1)N(CCCO)Cc1cc2cc3c(cc2[nH]c1=O)OCO3 (centres undefined)	i	i	1.1e-07M	i	1.2e-07M	25µM
COC(=O)c1ccc(C(NC(=O)OCc2ccccc2)/C(C)=C/[C@@H](C)C(=O)N(C)Cc2cccnc2)cc1 (some centres undefined)	i	i	nt	i	nt	i
COc1cccc2sc(Nc3nnc(-c4cccs4)o3)nc12	?	i	5.2e-08M	i	3.5e-08M	?
C[N+]1(CCC[N+]2(C)C[C@H]3[C@H](C2)[C@H]2C=C[C@@H]3CC2)CCOCC1 (some centres undefined)	i[7.6 µM]	i[11.4 µM]	i	i[11.5 µM]	i	i[11.4 µM]
C=CCn1cnc2c(c1=O)c1nc3ccccc3nc1n2/N=C/c1cc(OC)c(OC)c(OC)c1	1.6µM	i	i	i	i	i
Cc1cc(C(=O)OCC(=O)Nc2ccc(F)cc2)c(C)o1	i	i	i	i	i	i
Cc1cc(CC(=O)O)c(C)cc1CC(=O)O	nt	nt	6.27e-08M	nt	5.29e-08M	nt
Cc1ccccc1Cn1cc(/C=N/n2cnnc2)c2ccccc21	?	i[11.4 µM]	nt	i	nt	i
C[N+]1(NCC[N@@+]2(C)CCc3ccccc3C2)CCCCC1	i[7.6 µM]	i[11.4 µM]	i	i[11.5 µM]	i	i[11.4 µM]
c1ccc(Nc2ncnc3ccc(-c4cccnc4)cc23)cc1	?	i	i	i	i	i
CCN1CCCC1CNC(=O)c1ccc(-n2c(=O)c(=O)[nH]c3ccccc32)cc1 (centres undefined)	nt	i	nt	i	nt	i
COc1ccc(S(=O)(=O)N(Cc2ccc(OC)c(OC)c2)Cc2ccco2)cc1	?	i	1.01e-08M	i	?	i
COc1ccc(OC)c(NC(=O)Cn2cc(C#N)c3ccccc32)c1	?	i	i	i	i	i
O=c1cnc2cnc(Oc3ccccc3)nc2n1C1CC1	i	i	i	i	i	i
CCOc1ccc2nc(NC3=NCN(CC4CCCO4)CN3)nc(C)c2c1 (centres undefined)	i	i	7.5e-08M	i	5.6e-08M	?
Cc1cnc(CNc2ncncc2-c2ccc3c(c2)OCO3)cn1	?	i	i	i	i	i
Cc1ccc(/C=c2\sc3nc(-c4ccco4)nn3c2=O)o1	i	16µM	?	i	?	13µM
C/C=C/CSc1nc2c(c(=O)[nH]c(=O)n2C)n1C(C)C	?	i	1.96e-08M	i	1.77e-08M	i
CC(C)CCNC(=O)C(c1ccco1)N(Cc1ccc(F)cc1)C(=O)c1snc(C(N)=O)c1N (centres undefined)	i	i	7.1e-08M	i	7.7e-08M	25µM
CCOC(=O)CCN1C(=O)[C@H]2[C@H]3[C@H](O)[C@H](O)C/C(=N/NC(=O)OCc4ccc(OC)cc4)[C@@H]3CC[C@@H]2C1=O	nt	i[11.4 µM]	nt	i[11.5 µM]	nt	i[11.4 µM]
COc1cc2nc(-c3ccc(Br)o3)oc(=O)c2cc1OC	i	i	4.6e-08M	i	3.7e-08M	?
COc1ccc(Cn2nnnc2C(c2cc3cc(C)ccc3[nH]c2=O)N2CCOCC2)cc1 (centres undefined)	i	i	6.99e-08M	i	7.9e-08M	?
Cc1ccc(S(=O)(=O)NCCC(=O)N2CCN(Cc3ccccc3)CC2)cc1	i	i	i	i	i	i
CC(=O)OCC(=O)[C@]12OC(C)(C)O[C@@H]1C[C@H]1[C@H]3CC=C4C[C@@H](O)CC[C@]4(C)[C@H]3CC[C@]12C	i[7.6 µM]	i[11.4 µM]	i	i[11.5 µM]	i	i[11.4 µM]
O=C(NC1CCCC1)c1sc(=S)n2c1[nH]c(=O)c1ccccc12	?	25µM	i	i	i	?
SMILES	CRE-bla Fsk	HADH2 inhib	A350 autofl	AID923	4-MU autofl	HSD17B inhib
CCOC(=O)N1CCN(c2c(-c3ccc(C)cc3)c(=O)c2=O)CC1	i	i	i	i	i	i
COC(=O)c1cc2ccc(OC)c(OC)c2c(=O)s1	?	i	2e-08M	i	1.9e-08M	i
C#C[C@]1(O)CC[C@H]2[C@@H]3CCc4cc(OC)ccc4[C@H]3CC[C@@]21C	nt	i	nt	i	nt	i
C=CCC1C=CC(Oc2ccc(OC)cc2)C(CO)O1 (centres undefined)	nt	i[11.4 µM]	nt	i[11.5 µM]	nt	i[11.4 µM]
O=S(=O)(c1ccccc1)N1CCC[C@@]2(CCN(c3ncccn3)C2)C1	i	i	i	i	i	?
O=C(Nc1ccc(F)cc1)N(CCCN1CCOCC1)Cc1cc2cc3c(cc2[nH]c1=O)OCCO3	?	?	1.26e-07M	i	1.43e-07M	31.6µM
CCN(CC)C[C@@H]1CCCCN1CC(=O)N1c2ccccc2C(=O)Nc2cccnc21	i	i	nt	i	nt	i
